Tested on: E18 rat cortical neuron-glia co-culture
Assay: myelination (MBP fiber length per Olig2+ nucleus), % of 1 µM DAPT response (DMSO = 0) (% of DAPT); higher = more myelination, active = 50 or more
Settings: 1 µM; treatment time: 8 days (DIV5-DIV13)
How it was run: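 Primary E18 rat cortical co-cultures (papain-dissociated, 20,000 cells/well on poly-d-lysine/laminin 96-well plates) received library compounds at 1 or 5 µM in myelination medium from DIV5 to DIV13. Cells were fixed in 4 % paraformaldehyde and immunostained for MBP and Olig2 with DAPI, and four 10X fields per well in duplicate wells were analysed. Myelination was continuous straight MBP fiber length per Olig2+ nucleus, normalised to 0.1 % DMSO (0) and a 1 µM positive control (100).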

myelination, inactive:
NS(=O)(=O)c1cc2c(cc1C(F)(F)F)NCNS2(=O)=O [Hydroflumethiazide] -2.17
CN1CCc2cc(Cl)c(O)cc2C(c2ccccc2)C1 (configuration not stated) -8.8
OC(CCN1CCCCC1)(c1ccccc1)C1CCCCC1 (configuration not stated) [Trihexyphenidyl] -12.2
COc1ccc2[nH]c([S@@+]([O-])Cc3ncc(C)c(OC)c3C)nc2c1 [Esomeprazole] -10.5
COc1ccc(OC)c(C(O)CNC(=O)CN)c1 (configuration not stated) [Midodrine] -19.2
CCCN[C@H]1CCc2nc(N)sc2C1 [Pramipexole] -6.49
Nc1nc2c(ncn2COCCO)c(=O)[nH]1 [Acyclovir] -11.9
CCCCC[C@H](O)/C=C/[C@H]1[C@H](O)CC(=O)[C@@H]1CCCCCCC(=O)O [Alprostadil] -1.94
CC(C)c1ccc2oc3nc(N)c(C(=O)O)cc3c(=O)c2c1 [Amlexanox] -13.2
CN(C)[C@@H]1C(O)=C(C(N)=O)C(=O)[C@@]2(O)C(O)=C3C(=O)c4c(O)cccc4[C@@](C)(O)[C@H]3[C@H](O)[C@@H]12 [Oxytetracycline] -5.3
CC(=O)[C@H]1CC[C@H]2[C@@H]3CCC4=CC(=O)CC[C@]4(C)[C@H]3CC[C@]12C [Progesterone] -31.5
CCN(CC)CCNC(=O)c1ccc(N)cc1 [Procainamide] -8.23
COC(=O)[C@H](c1ccccc1Cl)N1CCc2sccc2C1 [Clopidogrel] -6.76
CC(C)[C@H]1CC[C@H](C(=O)N[C@H](Cc2ccccc2)C(=O)O)CC1 [Nateglinide] -12.6
CC(=O)NCCCCCCNC(C)=O [Hexamethylene bisacetamide] -0.00866
CN(C)CCCSc1ccccc1NC(=O)/C=C/c1ccccc1 [Cinanserin] -5.83
CNS(=O)(=O)Cc1ccc2[nH]cc(CCN(C)C)c2c1 [Sumatriptan] -5.51
CCN(CC)C(=O)C1(c2ccccc2)CC1CN (configuration not stated) [Milnacipran] -8.81
CC(C[N+](C)(C)C)OC(N)=O (configuration not stated) [Bethanechol] -14.3
CS(=O)(=O)OCCCCOS(C)(=O)=O [Busulfan] -6.35
COc1cc(C)c(Cc2cnc(N)nc2N)cc1OC [Ormetoprim] -31.5
CCOC(=O)N1CCC(=C2c3ccc(Cl)cc3CCc3cccnc32)CC1 [Loratadine] -5.25
C[C@@H]1C[C@H]2[C@@H]3C[C@H](F)C4=CC(=O)C(Cl)=C[C@]4(C)[C@@]3(F)[C@@H](O)C[C@]2(C)[C@@]1(O)C(=O)CO [Halometasone hydrate] -20.7
CN1C(C(=O)Nc2ccccn2)=C(O)c2ccccc2S1(=O)=O [Piroxicam] -10.9
CN(C)CCCN1c2ccccc2Sc2ccc(Cl)cc21 [Chlorpromazine] 8.68
O=C(CCCN1CC=C(n2c(=O)[nH]c3ccccc32)CC1)c1ccc(F)cc1 [Droperidol] -4.1
CC[C@H]1OC(=O)[C@H](C)[C@@H](O[C@H]2C[C@@](C)(OC)[C@@H](O)[C@H](C)O2)[C@H](C)[C@@H](O[C@@H]2O[C@H](C)C[C@H](N(C)C)[C@H]2O)[C@](C)(O)C[C@@H](C)CN(C)[C@H](C)[C@@H](O)[C@]1(C)O [Azithromycin] -7.57
CN1CCC(=C2c3ccccc3C=Cc3ccccc32)CC1 [Cyproheptadine] -14.7
CC(C)(C(=O)O)c1ccc(C(O)CCCN2CCC(C(O)(c3ccccc3)c3ccccc3)CC2)cc1 (configuration not stated) [Fexofenadine] 0.24
CO[C@H]1/C=C/O[C@@]2(C)Oc3c(C)c(O)c4c(O)c(c(/C=N/N5CCN(C)CC5)c(O)c4c3C2=O)NC(=O)/C(C)=C\C=C\[C@H](C)[C@H](O)[C@@H](C)[C@@H](O)[C@@H](C)[C@H](OC(C)=O)[C@@H]1C [Rifampicin] 12.6
Cc1cnc(C(=O)NCCc2ccc(S(=O)(=O)NC(=O)NC3CCCCC3)cc2)cn1 [Glipizide] 2.75
CC(COc1ccccc1Cc1ccccc1)N1CCCCC1 (configuration not stated) [Benproperine] -8.06

— the supplement of paper PMC4840960
